Laboratory results as given in PubChem BioAssay AID652067 (The Scripps Research Institute Molecular Screening Center, 2013).
Hit rate of the full screen: of about 370,000 compounds, about 5,400 (1.5%) were called active.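 Rule for the calls: active = activation above the mean of all tested compounds plus 3 SD (cut at about 5.5% in these data); inactive = the rest.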 This excerpt belongs to a sample that is enriched for actives.

tested on: DAF-12 nuclear receptor (Haemonchus contortus); experiment: hcDAF-12 driven luciferase reporter activation – cell-based, luminescence, HEK293, lit1-tk-luc reporter, primary screen (AID 652067); details: HEK293 hcDAF-12 lit1-tk-luc reporter, at 6.8 µM, active compounds read high, 0% DMSO, 100% Δ7-dafachronic acid;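 note: 100% = response to 3 µM Δ7-dafachronic acid high control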

SMILES | activation
Cc1cccc(C2c3[nH]c4ccccc4c3CCN2C(=O)c2cc(-c3cccn3C)n[nH]2)n1 (configuration not stated) | 1.83% (inactive)
CCN(C(=O)[C@@H](C1CC1)[C@@H](O)c1ccc2ccccc2c1)c1ccccc1 | -0.38% (inactive)
COC(=O)c1cccc(Cn2ccc3ccc(-c4ccc5ccn(C(=O)c6ccccc6C)c5c4)cc32)c1 | -0.36% (inactive)
Cn1c(=O)c(Sc2ccc(Cl)cc2)c(O)c2ccccc21 | 2.05% (inactive)
Cc1ccnc(N2C(=O)c3ccc([N+](=O)[O-])cc3C2=O)c1 | -1.07% (inactive)
CC(C)[C@@H](C)/C=C/[C@@H](C)[C@H]1CC[C@@H]2[C@]1(C)CCC1[C@]23C=C[C@]2(C[C@@H](O)CC[C@]12C)N(c1ccc([N+](=O)[O-])cn1)O3 (some centres not stated) | -0.59% (inactive)
Cc1ccc(Cc2c(-c3ccc(C)cc3)nc3c4ccccc4ccn23)cc1 | 4.63% (inactive)
CCSc1nnc(-c2cc3c(s2)-c2ccccc2CC3)o1 | 2.59% (inactive)
O=C(CNS(=O)(=O)c1ccccc1F)N1CCN(c2ccccn2)CC1 | -0.84% (inactive)
CC(=O)c1cc(-c2ccc3ccccc3c2)c(=O)n2c1CCC2 | -0.26% (inactive)
O=C(Nc1ccc2c(c1)OCCO2)C1c2ccccc2OCC(=O)N1Cc1ccccn1 (configuration not stated) | 2.69% (inactive)
COC1=NC2=NCCN2C(OC)=N1 | 0.26% (inactive)
O=C(Nc1ccccc1)N1CCN(Cc2nc3ccccc3c(=O)[nH]2)CC1 | 0.3% (inactive)
COc1cccc(NC(=O)COC(=O)c2ccc3ccccc3n2)c1 | 4.16% (inactive)
Cc1nc2ccccc2n1CC(O)c1ccccc1 (configuration not stated) | 1.55% (inactive)
Cc1ccc(C(=O)O/N=C(\N)c2ccccn2)cc1Cl | 8.22% (active)
Cc1cccc(NS(=O)(=O)c2cccc(C(=O)NNC(=O)c3ccccc3O)c2)c1 | -2.63% (inactive)
CCOC(=O)c1c(NC(=S)SC)sc(C(=O)N2CCc3ccccc3C2)c1C | -0.42% (inactive)
Cc1ccccc1Nc1scc(-c2ccc(Br)cc2)[n+]1-c1ccccc1C | -0.47% (inactive)

SMILES | activation
CCCCN(C)C(=O)C1CCN(Cc2ccccn2)CC1 | -1.01% (inactive)
COc1cc(C(=O)Nc2ncccc2C)ccc1OCC(=O)N1CCOCC1 | -1.69% (inactive)
Clc1ccc(C(Cn2ccnc2)OCc2ccsc2Cl)c(Cl)c1 (configuration not stated) | -3.27% (inactive)
COC(=O)C1CN(Cc2cn(Cc3ccc(F)cc3)nn2)CCS(=O)(=O)N1Cc1ccc(Cl)cc1 (configuration not stated) | -3.19% (inactive)
CC1CCCN(c2cccc3c2S(=O)(=O)N(Cc2ccc(F)cc2)[C@@H](C)[C@H](c2ccccc2)O3)C1 (some centres not stated) | -1.13% (inactive)
CCOc1ccc2nc(Cl)c(C3CC(c4ccccc4)=NN3C(=O)c3cccs3)cc2c1 (configuration not stated) | -2.57% (inactive)
O=C(Cn1ccc([N+](=O)[O-])n1)NCc1cccs1 | 10.1% (active)
COc1cccc(CNC(=O)[C@H]2CCCN2C(=O)[C@H]2CCCN2C(=O)C2CCCCC2)c1 | 0.47% (inactive)
CN(C)c1ccc(NC(=O)NC2CCCCN(Cc3ccc(Cl)cc3)C2=O)cc1 (configuration not stated) | -0.06% (inactive)
CC(CCN1CCC(C(O)(c2ccccc2)c2ccccc2)CC1)Oc1ccc(Cl)cc1 (configuration not stated) | 4.67% (inactive)
Cn1c(=O)cc(SCC(=O)N2CCCC2)c2cc(Cl)ccc21 | 0.28% (inactive)
Cc1ccc(-n2c(SCC(=O)Nc3ccc(S(=O)(=O)Nc4nccs4)cc3)nnc2-c2ccncc2)cc1 | -0.82% (inactive)
Cc1nc2ccc(S(=O)(=O)NCC(=O)O)cc2s1 | -0.41% (inactive)
COC(=O)[C@]1(Cc2ccccc2)NC=C(C(=O)c2ccccc2)[C@@H]1c1cccc(OC)c1 | -0.48% (inactive)
COC(=O)c1ccc(CN2C(=O)[C@]3(OCCC=C[C@H]3C)c3c(Br)cccc32)cc1 | -3.24% (inactive)
Cc1ccc(Cc2c(-c3ccc(Cl)cc3)nc3c4ccccc4ccn23)cc1 | 3.04% (inactive)
CCc1cc2c(=O)c(-c3nc4ccccc4n3C)c(CCCC(=O)O)oc2cc1OC(=O)C(C)(C)C | -0.74% (inactive)
COC(=O)N1Cc2ccnnc2CC1c1ccccc1Br (configuration not stated) | -2.69% (inactive)
CCc1c(C)nc(SCC(=O)NC2CCCC2)[nH]c1=O | -0.17% (inactive)

SMILES | activation
COc1ccc(C(=O)NN2C(=O)C3C(c4ccccc4)C=CC(c4ccccc4)C3C2=O)cc1 (configuration not stated) | 0.07% (inactive)
O=C(c1cnn(-c2ccc(Cl)cc2)c1)c1ccccc1O | 6.75% (active)
Cc1ccnc(NC(=O)CCNS(=O)(=O)c2ccc(C)c(C)c2)c1 | 9.81% (active)
C=CC[C@]12C[C@@]3(O[C@H](c4ccc(C(F)(F)F)cc4)N=C3C[C@H](c3ccc(OC)cc3)[C@H]1C)N(C1CCN(Cc3ccccc3)CC1)C2=O | 1.02% (inactive)
O=C(NS(=O)(=O)c1cccs1)[C@H]1O[C@@H](n2ccc(=O)[nH]c2=O)[C@H](O)[C@@H]1O | 1.29% (inactive)
Cc1nc2cc(NC(=O)Nc3cccc(F)c3)ccc2n1C | 11.1% (active)
CC(=O)c1cccc(NC(=O)COc2ccc(S(=O)(=O)N3CCOCC3)cc2)c1 | -0.45% (inactive)
c1ccc(-c2cc(-c3ccccc3)[nH]n2)cc1 | 11.7% (active)
CCOC(=O)c1ccccc1C(=O)N1CCOCCOCCOCC1 | 6.11% (active)
Cc1cccc(NC(=O)/C=C/c2ccc3c(c2)OCO3)n1 | 5.86% (active)
c1ccc(Cc2c(-c3ccco3)nc3c4ccccc4ccn23)cc1 | 12% (active)
Cc1ccsc1C(=O)N/N=C/c1ccc([N+](=O)[O-])cc1 | 6.15% (active)
CC1=C(N2CCN(c3ncccn3)CC2)CCC1=O | -1.78% (inactive)
CC(C)(C)OC(=O)N/N=C/c1ccc(C(=O)O)cc1 | 7.41% (active)
C=CCNc1nc(Nc2ccc(Cl)cc2)nc(OC)n1 | -0.18% (inactive)
Cc1ccc(C2Nc3cccc4cccc(c34)N2)cc1 | 6.38% (active)
N#Cc1ccc(OC[C@@H](O)CN2CCC(C(O)(c3ccccc3)c3ccccc3)CC2)c(F)c1 | 0.25% (inactive)
CCn1c(SCC(=O)NCC2CCCO2)nc2ccccc21 (configuration not stated) | 1.17% (inactive)
O=C(Nc1ccc(N2CCOCC2)c(Cl)c1)c1ccc(S(=O)(=O)N2CCOCC2)cc1 | -2.07% (inactive)
